Source: PubChem (National Center for Advancing Translational Sciences (NCATS))
A selection: hits, their analogues and other compounds. The true share with any hit is near 9.2%.
NPC1 prom act: qHTS Assay for NPC1 Promoter Activators; Huh7 NPC1 promoter luciferase reporter, 24 h; Potency, µM (highest dose often 9.22 µM), inactives show top-dose activation, usual class: activators; actives 2.4% (n = 320,000); AID 485313, 2010; note: % of control where 0% means no effect; nearly all actives have a fitted effect of over 60% in size
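Huh7 cells stably carrying NPC1 promoter–luciferase, plated in Opti-MEM with 10% FBS for 2 h, were exposed to compound in DMSO for 24 h at 37 °C; luciferase reagent was added for 10 min and luminescence read.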
Rab9 prom act: qHTS Assay for Rab9 Promoter Activators; Huh7 Rab9 promoter-luciferase reporter, luminescence, 24 h; Potency, µM (titrated, usually from 9.22 µM), for inactives: top-dose activation, negative = inhibition, hits mostly activators; actives 2.8% (n = 320,000); AID 485297, 2010; note: % of control where 0% means no effect; nearly all actives have a fitted effect of over 60% in size
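Quantitative HTS format; Huh7 Rab9-luciferase reporter cells (1500/well) receive compound 2 h post-plating, incubate 24 h at 37 °C, then get luciferase reagent for 10 min before luminescence reading.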
ELG1 DNA repair: qHTS screen for small molecules that inhibit ELG1-dependent DNA repair in human embryonic kidney (HEK293T) cells expressing luciferase-tagged ELG1; HEK293T ELG1-luciferase reporter, luminescence, 16 h; DNA damage induced by 5-fluorouridine; Potency, µM (doses to about 46.1 µM), for inactives: top-dose activity change, negative = inhibition, most hits filed as inhibitors; actives 2.3% (n = 330,000); AID 504467, 2011; note: % is set by controls: 0 for no effect and ±100 for the full control effect; nearly all actives have a fitted effect of over 55% in size
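Step one: seed 2,000 cells per well. Step two: pin-transfer compound or DMSO alongside 5-fluorouridine. Step three: incubate 16 hr, 37 °C, 5% CO2. Step four: add ONE-Glo, wait 30 min, read luminescence.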
ELG1 genotoxic: qHTS screen for small molecules that induce genotoxicity in human embryonic kidney (HEK293T) cells expressing luciferase-tagged ELG1; Potency, µM (series often up to 46 µM), for inactives: at the highest dose activity change, positive = activation, most hits filed as activators; AID 504466, 2011; HEK293T ELG1-luciferase reporter, luminescence, 16 h; actives 1.3% (n = 330,000); note: % of control where 0% means no effect; nearly all actives have a fitted effect of over 60% in size
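ELG1-luciferase HEK293T cells, 2,000/well; compound pinned in; 16 hr, 37 °C, 5% CO2; ONE-Glo, 30 min RT; luminescence on CCD imager.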
SMN2 splice enh: qHTS Assay for Enhancers of SMN2 Splice Variant Expression. HEK293 SMN2-luciferase splicing reporter, luminescence, 30-36 h. Potency, µM (top dose mostly 46.1 µM), without a hit: top-dose activity change, positive = activation, most hits filed as activators. actives 2.8% (n = 210,000). AID 1458, 2008; note: % of control where 0% means no effect; nearly all actives have a fitted effect of over 55% in size
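HEK293 cells carry an SMN2 […]–luciferase reporter in which exon 7 inclusion puts luciferase in frame. Cells were plated 10-12 h before compound addition, then incubated 30-36 h at 37C. ONE-Glo luminescence was read; sodium butyrate at 4.5 mM final served as control.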
FLuc counter: qHTS profiling assay for firefly luciferase inhibitor/activator using purifed enzyme and Km concentrations of substrates (counterscreen for miR-21 project); AID 588342, 2011; actives 6.9% (n = 360,000); purified FLuc, Km substrates, luminescence inhibition; Luciferin 4-monooxygenase (Photinus pyralis), P08659; Potency, µM (highest dose often 57.5 µM), without a hit: at the highest dose activity change, negative = inhibition, hits mostly inhibitors;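 note: plate controls were vehicle for no effect and reference inhibitor for full effect; nearly all actives have a fitted effect of over 55% in size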
Target sequence (P08659 whole entry, looked up): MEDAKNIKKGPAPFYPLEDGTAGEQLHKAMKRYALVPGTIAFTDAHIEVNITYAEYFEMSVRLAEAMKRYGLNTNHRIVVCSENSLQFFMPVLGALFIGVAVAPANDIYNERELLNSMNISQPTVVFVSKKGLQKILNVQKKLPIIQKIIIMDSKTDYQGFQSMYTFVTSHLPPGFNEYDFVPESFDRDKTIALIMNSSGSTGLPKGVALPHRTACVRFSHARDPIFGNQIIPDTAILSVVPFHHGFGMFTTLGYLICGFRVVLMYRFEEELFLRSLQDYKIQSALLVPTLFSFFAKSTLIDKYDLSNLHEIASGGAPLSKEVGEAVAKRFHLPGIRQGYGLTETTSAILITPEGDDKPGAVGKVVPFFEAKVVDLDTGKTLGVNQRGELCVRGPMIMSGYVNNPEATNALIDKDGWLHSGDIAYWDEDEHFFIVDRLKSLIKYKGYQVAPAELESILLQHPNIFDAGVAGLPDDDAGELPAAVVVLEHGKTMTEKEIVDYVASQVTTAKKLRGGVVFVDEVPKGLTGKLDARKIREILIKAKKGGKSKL
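Purified P. pyralis luciferase, 10 nM final, with Km-level 10 uM D-luciferin and 10 uM ATP in 50 mM Tris acetate pH 7.5, 10 mM Mg acetate, 0.01% Tween-20, 0.05% BSA; 6-point qHTS titration about 60 µM downward; luminescence read.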
An asterisk follows results filed as active; ? = inconclusive; . = no result given; [ ] = remark or other dose. Calls come from the whole dose curve; as a rule, active = well fitted curve in the direction sought with a large enough effect; inconclusive = small, poorly fitted or top-dose-only effect, or another doubt; inactive = no such curve, though single readings can be large; an effect the other way counts as inactive or inconclusive. Potency is the fitted concentration of half-maximal effect.

SMILES	NPC1 prom act	Rab9 prom act	ELG1 DNA repair	ELG1 genotoxic	SMN2 splice enh	FLuc counter
CCOc1ccc(C2C(C(=O)O)CCC(=O)N2C2CCCCC2)cc1 (configuration not stated)	-5.2%	-5.5%	10.5%	1.8%	5.9%	2.7%
COc1ccccc1Nc1sc(C(=O)c2ccc3c(c2)OCO3)c(N)c1S(=O)(=O)c1ccccc1	.	.	.	.	.	2.0%
C=CCn1c(=S)[nH]c2nc3c(cc2c1=O)CCCC3	18.9%	15.7%	22.9%	16.4µM*	-14.2%	-15.8%
CN(C(=O)CSc1nc(-c2ccc(C(C)(C)C)cc2)c(C#N)c(=O)[nH]1)C1CCCCC1	-3.3%	-1.9%	13.8%	3.4%	.	2.6%
Cc1cc(-n2c(C)nc3ccccc3c2=O)ccc1NC(=O)c1cccc([N+](=O)[O-])c1C	.	.	.	.	.	2.9%
COc1ccnc2c1c(=O)n(Cc1ccc(F)cc1)c(=O)n2C	-3.0%	5.2%	3.2%	-0.7%[9.26 µM]	.	-1.3%
Cc1ccc(N(Cc2ccccc2)C(=O)c2cccc(F)c2)cc1	-0.8%	-6.5%	1.2%	18.4%	.	13.5µM*
CCN(CC)C(=S)SCC(=O)c1ccc(F)cc1	2.51µM*	2.51µM*	?	?	17.8µM*	15.1µM*
Nc1ccc(-c2cnc(-c3ccc(N)cc3)nc2)cc1	1.12µM*	1.58µM*	?	?	3.55µM*	3.38µM*
CCCn1c(-c2ccc[nH]c2=O)nc2cc(C)c(C)cc21	0.3%	19.0%	?	?	.	13.5µM*
COC(=O)c1cnn(-c2ccc(Cl)cc2)c1/C=N/NC(N)=S	-6.9%	-20.1%	13µM*	-11.0%	.	-1.2%
COc1ccc(-c2csc(CCn3nc(C)cc3C)n2)cc1	2.2%	8.6%	-13.2%	-2.7%	-27.6%	?
CCc1cc(=O)oc2cc(OCc3ccc(C(=O)O)o3)ccc12	?	?	?	17.3%	.	26.9µM*
Cc1ccc(S(=O)(=O)N2CCN(C(=O)COC(=O)/C=C/c3ccccc3F)CC2)c(C)c1	0.1%	2.7%	-1.0%	2.1%	.	-1.7%
O=C(NC(=S)Nc1ccccn1)c1ccco1	2.24µM*	2µM*	?	?	10µM*	21.3µM*
Cc1ccc(CS(=O)(=O)Cc2ccc(C(=O)NCCc3ccccc3)o2)cc1	-0.4%	0.1%	-16.5%	-13.0%	.	-0.7%
Cc1ccc(CNC(=O)c2cccc3c2C(=O)c2ccc(N4CCOCC4)cc2S3(=O)=O)cc1	-0.4%	-3.6%	11.6µM*	-7.4%	.	-1.9%
Cc1cccc(NC(=O)NNC(=O)c2cc(-c3ccccc3Cl)nc3ccccc23)c1	0.0%	-4.4%	-13.8%	-7.9%	-13.7%	1.4%
COc1ccc(OCc2cc(C(=O)N(C)C(C)c3ccon3)no2)c(Cl)c1 (configuration not stated)	?	2.51µM*	?	?	.	13.5µM*
COc1ccc([C@]23Cc4cc(OC)c(OC)cc4C(O2)c2c(cc(C)n(Cc4ccccc4)c2=O)O3)cc1	-7.0%[1.84 µM]	0.0%[1.84 µM]	.	.	.	?
COC(=O)c1c(-n2c(C)cc(C=O)c2C)sc2c1CCCC2	-3.5%	1.8%	5.9%	1.2%	-20.6%	12µM*
CCc1cccc(NC(=S)N2CCC(c3ccccc3)C2)c1 (configuration not stated)	?	?	?	13.6%	68.4%	23.9µM*
CCN(CC)c1ccc(C=C2C(=O)OC(c3ccccc3)OC2=O)cc1 (configuration not stated)	-2.1%	-1.0%	?	-8.7%	-3.0%	12µM*
CC(=O)Nc1ccc(-c2csc(Nc3cccc(C)n3)n2)cc1	1.78µM*	1.58µM*	?	16.4%	.	9.53µM*
